# Assay outcomes (PubChem)
# HCV inh = qHTS Assay for Inhibitors of Hepatitis C Virus (HCV); Huh7.5.1 HCVcc-Cre infection, luciferase reporter, 44 h; Potency, µM (titrated, usually from 41.8 µM), for the others: at the highest dose activity change, negative = inhibition, usual class: inhibitors; 340,000 tested, 3.4% active; AID 651820, 2012; active = well fitted inhibition curve with a large enough effect; inconclusive = small, poorly fitted or top-dose-only effect, or another doubt; inactive = no such curve, though single readings can be large or run the other way; note: potency is the fitted concentration of half-maximal effect
#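 After 44 h co-culture of compound, cells and HCVcc-Cre (~0.5 moi), substrate is added for 15 min at room temperature and luciferase measured over 15 sec. Cells were seeded at 1,000/well and pre-cultured 4 h.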
# VACV mCherry inh = qHTS for Stage-Specific Inhibitors of Vaccinia Orthopoxvirus: mCherry Reporter Primary qHTS; Vaccinia virus mCherry reporter infection, fluorescence; Potency, µM (doses to about 36.5 µM), for the others: at the top dose activity change, negative = inhibition, actives largely listed as inhibitors; 310,000 tested, 0.63% active; AID 720579, 2013; calls by dose curve; tested in A549 cells; note: potency is the fitted concentration of half-maximal effect; nearly all actives have a fitted effect of over 35% in size
# Vaccinia Venus = qHTS for Stage-Specific Inhibitors of Vaccinia Orthopoxvirus: Venus Reporter Primary qHTS; 330,000 tested, 0.46% active; Potency, µM (titrated, usually from 36.5 µM), for the others: at the highest dose activity change, negative = inhibition, usual class: inhibitors; Vaccinia virus Venus reporter expression, fluorescence; calls by dose curve; tested in A549 cells; note: potency is the fitted concentration of half-maximal effect; nearly all actives have a fitted effect of over 30% in size
# HCMV inh = qHTS Assay for inhibitors of the human cytomegalovirus (HCMV); HFF cells, HCMV-luciferase reporter, 72 h; active compounds read low; activity change, negative = inhibition, % at 57.5 µM; 410,000 tested, 4.5% active; AID 1259415, 2018; in the data active = activity change below about -60%; inconclusive = no clear call, values can overlap the other calls; inactive = above about -39%
#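 Two-dose cell screen: HFF monolayers treated with compounds and infected with luciferase-expressing HCMV at 1 PFU/cell, 72 h at 37C, then lysed for luciferase measurement.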
# FMDV inh = High Throughput Screening for Foot and Mouth Disease Virus Antivirals | 410,000 tested, 1.2% active | FMDV antiviral cell-based qHTS | Potency, µM (titrated, usually from 57.9 µM), without a hit: at the top dose activity change, negative = inhibition, most hits filed as inhibitors; calls by dose curve; tested in HEK293T cells; note: read-out not given here; potency is the fitted concentration of half-maximal effect; nearly all actives have a fitted effect of over 45% in size
# * hit, by the source's call; i = inactive; ? = inconclusive; . = no result given. In the library only some 7.3% were active in any assay of this set; here they are far more common. % is set by controls: 0 for no effect and ±100 for the full control effect.
SMILES,HCV inh,VACV mCherry inh,Vaccinia Venus,HCMV inh,FMDV inh
CSc1cccc(NC(C)C(=O)NCc2ccccc2)c1 (stereo unspecified),-3%,-17%,-7%,-65*,-3%
O=C(CSc1nc2c([nH]c3ccccc32)c(=O)n1-c1ccccc1)N1CCCC1,.,-7%,-4%,3,-11%
COc1ccc(CCNc2nc(-c3sc(C)nc3C)cs2)cc1OC,13µM*,.,.,-29,25µM*
F[B-](F)(F)c1cncnc1,.,.,.,10,.
COc1ccc(-c2csc(NC(=S)NC(=O)/C=C/c3ccco3)n2)cc1Br,-27%,-3%,?,-73*,-9%
CCOC(=O)c1c(C)[nH]c(C)c1C(=O)COC(=O)c1ccc(Cl)c(S(=O)(=O)NCc2ccccc2)c1,7.1µM*,?,?,-24,?
COc1ccc(NS(=O)(=O)c2cc(NC(=O)C(CC(C)C)NC(N)=O)ccc2N2CCOCC2)cc1 (stereo unspecified),9%,.,.,-68*,32%
CCOc1ccc(/C=C/C(=O)c2ccccc2)cc1OC,10%,-15%,-15%,-1,-15%
O=S(c1ccc2ccccc2c1)c1cnns1 (stereo unspecified),?,.,10µM*,-68*,?
O=C(c1ccco1)N(CCCN1CCOCC1)c1nc(-c2ccc(Cl)cc2)cs1,11µM*,-21%,-9%,5,?
COc1ccc(-n2c(NCCN(C)C)nc3sc4c(c3c2=O)CCCCC4)cc1,?,i,-23%,-107*,-29%
Cc1ccc(-n2ncc3c(Nc4cccc(C)c4C)ncnc32)cc1,.,-14%,-16%,33,-16%
COc1ccccc1CNc1cc(-c2ccccc2Cl)ncn1,.,.,.,.,-8%
CC(=O)c1ccc(NC(=O)c2cc(C)nc3c2c(C)nn3-c2ccc(C)cc2)cc1,.,-20%,-15%,30,-16%
COc1cccc(/C=N/NC(=O)c2cc3c(OC)cccc3[nH]2)c1O,?,?,?,-75*,-9%
Fc1cccc(Cl)c1Cn1nnc2c(NCc3ccncc3)ncnc21,10µM*,i,-15%,?,?
Cc1ccc2c(c1)N(C=Nc1c(C)cccc1Cl)C(c1ccccc1)c1cccn1-2 (stereo unspecified),.,.,.,9,.
O=C(Nc1cccc(-c2nc3ccccc3[nH]2)c1)c1c(F)cccc1F,.,-18%,-19%,64,-11%
O=C(CCC(=O)N1CCOc2ccc(Cl)cc21)NCCCN1CCN(c2ccccc2F)CC1,?,?,-11%,-24,?
CCCc1nn2c(=O)cc(COC(=O)c3ccc(NC(=O)c4cccs4)cc3)nc2s1,.,-1%,-18%,-96*,-15%
O=c1c2cc(-c3ccccc3)sc2ncn1-n1cccc1,5%,-17%,-21%,-18,45%
CC(=C/c1ccco1)/C=N/NC(=O)c1nnn(-c2nonc2N)c1CN(C)C,-9%,-7%,-8%,-60*,5%
COCCn1c(SCc2nc3scc(-c4ccc(Cl)cc4)c3c(=O)[nH]2)nnc1-c1cccc(C)c1,?,?,?,?,40µM*
O=C1C=CC(=O)C2=C1C1c3ccccc3C2c2ccccc21,.,.,.,.,-17%
C=C[C@]1(C)C=C2CC[C@H]3[C@@](C)(CCC[C@@]3(C)C(=O)O)[C@@H]2CC1,32%,i,-18%,.,-14%
COc1ccc(/C=N/NC(=O)c2cccnc2)cc1COc1ccc(NC(C)=O)cc1,-6%,-9%,-5%,-37,-12%
COc1ccc(CNC(=O)Cn2c(=O)nc(-c3ccccc3F)c3cc(Cl)ccc32)cc1,.,?,?,-23,?
C[n+]1c(/C=C/c2ccnc3ccccc23)cc(/C=C/c2ccnc3ccccc23)c2ccccc21,.,21%,7%,.,.
Cc1cccc(CNc2ncncc2-c2ccccc2Cl)c1,.,.,.,.,-9%
